Rows were chosen to be rich in hits. Some 4.1% of all compounds tested hit in one or more screens of this group.
DAX1 inh-1 – inhibits human nuclear receptor DAX1. P51843. inhibition, % at 6.75 µM. AID 504766. 0.99% of 340,000 active. HEK293 Gal4-DAX1 luciferase reporter, luminescence;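 active means inhibition above the mean over all tested compounds plus 3 SD, cut at about 4.2% in these data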;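 further: inhibition shows as a rise in luminescence from relieved DAX1 repression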
Target sequence (P51843 207-470 limits assumed): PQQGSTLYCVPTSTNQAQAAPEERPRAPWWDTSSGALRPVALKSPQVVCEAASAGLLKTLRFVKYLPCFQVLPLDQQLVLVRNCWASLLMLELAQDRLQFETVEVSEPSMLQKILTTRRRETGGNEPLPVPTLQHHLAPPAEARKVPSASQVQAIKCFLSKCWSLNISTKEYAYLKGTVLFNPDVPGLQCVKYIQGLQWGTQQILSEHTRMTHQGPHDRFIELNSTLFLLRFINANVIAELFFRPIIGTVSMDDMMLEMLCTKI
hgDAF12 agonist – activates the H. glycines DAF-12 receptor ligand-binding domain; HEK293 GAL4-hgDAF12 UAS-luciferase reporter, agonist luminescence; normalized to butyrate control; activation, % at 6.8 µM; 1.8% of 370,000 active; AID 687014;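 active means activation above a cutoff set at the mean of all screened compounds plus 3 SD, cut at about 10% in these data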
hcDAF12 agonist – H. contortus DAF-12 activation, primary screen; activation, % at 6.8 µM; HEK293 hcDAF-12 lit1-tk-luc reporter, luminescence; 0% DMSO, 100% Δ7-dafachronic acid; AID 652067; 1.4% of 370,000 active;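 active means activation above the mean of all tested compounds plus 3 SD, cut at about 5.5% in these data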
ssDAF-12 act – activates DAF-12 receptor from parasite S. stercoralis | HEK293 ssDAF-12/GRIP1 lit1-tk-luc reporter, luminescence; % of 3 µM dafachronic acid response | activation, % at 6.8 µM | 1% of 370,000 active | AID 652126;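 active means activation above the mean over all tested compounds plus 3 SD, cut at about 0.9% in these data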
DAX1 inh-2 – blocks DAX1 repression of SF-1 activated StAR promoter | 1.1% of 370,000 active | inhibition, % at 6.8 µM | AID 652010 | HEK293T StAR-luciferase reporter, SF-1/DAX-1 repression relief;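 active means inhibition above the mean over all tested compounds plus 3 SD, cut at about 3.6% in these data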;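 further: higher inhibition means more luminescence from relief of DAX-1 repression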
Of the large screens only hits and unclear results are named; the others gave an inactive call.

CCOc1cccc(C(=O)NC2=NCCS2)c1	DAX1 inh-1 8.1
COCCCNC(=O)C(=O)Nc1ccc2c(c1)N(S(=O)(=O)c1cccs1)CCC2	DAX1 inh-2 4.2
CC(=O)Nc1cccc(-c2nc3ccccc3s2)c1	hgDAF12 agonist 11
O=C1c2ccccc2C(=O)N1CCc1ccccc1	hcDAF12 agonist 6.2, ssDAF-12 act 0.9
O=C1N/C(=C/c2ccc(Br)cc2)C(O)=C1C=NCc1ccccc1	hcDAF12 agonist 5.6
CCCNC(=O)Cn1c(=O)oc2cc(S(=O)(=O)N3CC(C)CC(C)C3)ccc21 (centres undefined)	none
O=C(O)c1ccc(NCc2nc3ccccc3n2Cc2ccccc2)cc1	none
CCC(C(=O)Nc1ccccc1N1CCCC1)c1cccc(Cl)c1 (centres undefined)	none (no result: DAX1 inh-1)
COC(=O)N/N=C1\CCCc2c(C)cc(C)cc21	DAX1 inh-1 4.3
O=C(/C=C/Nc1ccc(F)c(Cl)c1)c1ccccc1	hcDAF12 agonist 6.3
Cc1cc(CN(C)C(=O)c2ccc3nc(Cc4ccccc4F)oc3c2)n[nH]1	none
O=c1oc2ccccc2cc1-c1ccccc1	DAX1 inh-1 6.0
CCn1c(Cc2cccs2)nnc1SCC(=O)Nc1ccc(Cl)cc1C	none (no result: DAX1 inh-1)
O=C1NC[C@H](CCCCN2C[C@H](Cc3ccccc3)N(CCC3CCCCC3)C(=O)C2=O)N(CC2CCCCC2)C1=O	none (no result: DAX1 inh-1)
CC(C)C[C@H](NS(=O)(=O)c1ccc(F)cc1F)C(=O)N1CCC[C@H]1C(=O)NCc1ccccc1	none (no result: DAX1 inh-1)
CCNC(=O)N(C)[C@H]1C[C@H]2c3[nH]c4c(-c5cccc(C)c5)cccc4c3CCN2C[C@H]1[C@H](C)O	none (no result: DAX1 inh-1)
CC(C)c1ccc(C(O)Cc2nc3ccccc3n2C)cc1 (centres undefined)	DAX1 inh-1 4.6
COC(=O)c1ccc(S(=O)(=O)N2CCC(NC(=O)COc3ccc(F)cc3)CC2)cc1	none (no result: DAX1 inh-1)
CN(C)CCNC(=O)c1cccc2ccc(-c3ccc(-c4ccccc4)cc3)nc12	ssDAF-12 act 1.2
O=C(NC1=NC2CCCCC2N1)c1ccccc1 (centres undefined)	DAX1 inh-2 3.8
CCN1CCN(c2ncnc3c2cnn3-c2ccccc2)CC1	none
C[C@H](NC(=O)[C@H](Cc1ccccc1)n1c(=O)[nH]c2ccccc2c1=O)C(=O)N1CCC(C(=O)O)CC1	DAX1 inh-1 4.9
Cc1ccc(NC(=O)Nc2ccc3c(c2)OCO3)nc1	hgDAF12 agonist 13
CCOC(=O)Cn1cc(CN2CCS(=O)(=O)N(Cc3ccc(C)cc3)C(C(=O)OC)C2)nn1 (centres undefined)	none (no result: DAX1 inh-1)
N#CCc1cc2ccc3cccc4ccc(c1)c2c34	DAX1 inh-1 7.0
COC(=O)CNC(=O)[C@H](Cc1ccccc1)NC1(C(=O)NCCc2c[nH]c3ccccc23)CCCCC1	none (no result: DAX1 inh-1, DAX1 inh-2)
O=C1NC(=S)N/C1=C/c1cccnc1	hgDAF12 agonist 12
C=CCn1c(SCC(=O)Nc2ccccc2OCC)nnc1-c1ccc(C(C)(C)C)cc1	none (no result: DAX1 inh-1)
CCn1cc(CN2CCN(Cc3ccccc3)C(CCO)C2)c2ccccc21 (centres undefined)	DAX1 inh-1 4.2
CCN(CC)c1ccc(C(=O)O)cc1	none
COc1ccc(C(C(=O)N(C)C2CCCC2)N(Cc2ccc(F)cc2)C(=O)c2ncn[nH]2)cc1OC (centres undefined)	none (no result: DAX1 inh-1)
COc1ccc(OCCOC(=O)CNC(=O)c2ccc(Cl)cc2Cl)cc1	none
OCC1CCCN(C(=S)Nc2ccc(Nc3ccccc3)cc2)C1 (centres undefined)	DAX1 inh-1 5.7, hgDAF12 agonist 16
O=c1[nH]c(CSc2ccccn2)nc2c1oc1ccccc12	hgDAF12 agonist 12, DAX1 inh-2 4.4
Cc1cccc(N2C(=O)C3C4C=CC(C5CC45)C3C2=O)n1 (centres undefined)	none
CCOc1cc(C(=O)N(C)CC(=O)Nc2cccc(F)c2)ccc1OCC(=O)N1CCCCC1	ssDAF-12 act 1.3
CC1(C)CC(=O)C2=C(C1)N(c1ccc(F)cc1)C(=O)CC2c1cccnc1 (centres undefined)	none
COc1ccc(-c2noc(-c3cccc(Cl)c3)n2)cc1OC	none
COc1ccc2c(c1)CN1CN(Cc3ccccc3)S(=O)(=O)CC21 (centres undefined)	none (no result: DAX1 inh-1)
CC(C)(C)NC(=O)C1Cc2ccccc2CN1 (centres undefined)	DAX1 inh-1 7.3
CC(C)c1ccc(N(C(=O)c2ccco2)C(C(=O)NC2CCCC2)c2ccncc2)cc1 (centres undefined)	hgDAF12 agonist 10
Cn1c(CNc2nc3ccccc3n2CCN2CCCCC2)nc2ccccc21	none
O=C(CSc1ccc(-c2nc3ccccc3[nH]2)cn1)Nc1ccc2c(c1)OCCO2	none (no result: hgDAF12 agonist, hcDAF12 agonist, ssDAF-12 act, DAX1 inh-2)
COc1cc(-n2c(=O)c3ccccc3n(CC(=O)c3ccc(Br)cc3)c2=O)cc(OC)c1OC	DAX1 inh-1 5.4
CCc1nnc(NC(=O)c2oc3ccc(Br)cc3c2C)s1	none
Fc1ccc(-n2c(-c3ccc4ccccc4n3)n[nH]c2=S)cc1	DAX1 inh-1 6.3
COc1cccc(-c2cc(C(=O)Nn3cnnc3)c3ccccc3n2)c1	hcDAF12 agonist 6.0
CCN(CC)S(=O)(=O)c1ccc(N2CCCC2)c(NC(=O)Cc2cc(OC)c(OC)c(OC)c2)c1	DAX1 inh-1 4.7
COc1ccc(C(=O)CSc2ccc(-c3ccccc3)nn2)cc1	DAX1 inh-1 4.6
CC(=O)c1ccc(NC(=S)NC(=O)c2c(Cl)c(C)nn2C)cc1	DAX1 inh-1 4.7
CCC(C)c1ccc(OCC(=O)Nc2cccc(C(=O)Nc3ccc(C(=O)O)cc3)c2)cc1 (centres undefined)	DAX1 inh-2 4.0
Cc1ccc(-c2ccc(C(=O)Nc3ccccc3)o2)c2ccccc12	none
C=CCn1c(COc2ccc(OC)cc2)nnc1SCn1nnc2ccccc2c1=O	ssDAF-12 act 6.3
Cc1cc2nc(-c3cccc(Br)c3)c(CC3CCCCC3)n2c(C)c1Br	ssDAF-12 act 1.6 (no result: DAX1 inh-1)
O=S1(=O)c2ccc(N3CCN(Cc4ccccc4F)CC3)cc2Oc2ccccc2CN1Cc1cn(Cc2ccccc2C(F)(F)F)nn1	none (no result: DAX1 inh-1)
CCC(C)CNC(=O)CSc1nnc(-c2cccnc2)n1C1CCCCC1 (centres undefined)	none (no result: DAX1 inh-1)
CC(C)NC(=O)N[C@H]1C[C@@H]2O[C@@H](CO)CC[C@@H]2O[C@@H]1CCc1ccc(-c2ccccc2F)cc1	none (no result: DAX1 inh-1)
COC(=O)[C@]12C[C@H](CC(=O)N3CCN(C(=O)C4CC4)CC3)C(=O)N(Cc3ccc4c(c3)OCO4)C1=C[C@H](C(C)C)O[C@@H]2C1CC1	none (no result: DAX1 inh-1)
COc1cc(NS(=O)(=O)c2ccc(NC(=O)COc3ccccc3C)cc2)nc(OC)n1	none
O=C(COC(=O)c1cccc(-n2cnnn2)c1)c1ccc(F)cc1	none
O=P(c1ccccc1)(c1ccccc1)C1CCCO1 (centres undefined)	DAX1 inh-1 4.3
COC(=O)Cn1c(CCC(=O)O)ccc1-c1ccccc1	DAX1 inh-1 5.2
O=C(COC(=O)c1ccc(F)cc1Cl)NC1CCCCCCC1	none
COC(=O)c1ccc(NC(=O)c2ccc(NS(=O)(=O)c3cccc4cccnc34)cc2)cc1	none (no result: hgDAF12 agonist, hcDAF12 agonist, ssDAF-12 act, DAX1 inh-2)
COC(=O)[C@]12C[C@H](CC(=O)N3CCOCC3)C(=O)N(Cc3ccco3)C1=C[C@H](COCc1ccccc1)O[C@@H]2C	none (no result: DAX1 inh-1)
Nc1nnc(SCc2cn3cc(Cl)ccc3n2)s1	hgDAF12 agonist 12
